This is a sample that favours compounds with a hit; in the whole collection about 2.8% have one here.
PglD inh – blocks C. jejuni PglD acetyltransferase activity | purified PglD enzyme, DTNB colorimetric CoA detection | hit rate 0.098% among 360,000 | inhibition, % at 12.5 µM; in the data active means inhibition above about 16%, passing the limit was not always enough; inconclusive means no clear call, values can overlap the other calls
FGF22 binding – FGF22 (human) thermal shift binding; Q9HCT0; recombinant FGF22 thermal shift, SYPRO orange fluorescence; percent of sucrose octasulfate shift, DMSO zero; activity (Tm shift, normalised), % at 9.99 µM; hit rate 1.5% among 340,000; AID 651658;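 active means mean Tm shift, scaled 0 neutral to 100 positive control, at about 1.3% or above, every replicate too, limit read from the data; inconclusive means no clear call, values can overlap the other calls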
Target sequence (Q9HCT0 whole entry, looked up): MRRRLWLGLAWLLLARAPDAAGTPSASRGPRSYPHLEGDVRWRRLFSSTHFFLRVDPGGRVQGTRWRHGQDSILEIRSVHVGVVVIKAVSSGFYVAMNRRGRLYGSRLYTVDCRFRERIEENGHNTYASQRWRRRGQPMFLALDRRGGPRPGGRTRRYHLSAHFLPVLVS
SIRT5 inh – inhibitors of human sirtuin-5 desuccinylase; inhibition, % at 15 µM; hit rate 1.1% among 330,000; Purified SirT5, succinyl-peptide AMC, trypsin-coupled fluorescence; Q9NXA8; in the data active means inhibition above about 15%; inconclusive means no clear call, values can overlap the other calls
Target sequence (Q9NXA8 whole entry, looked up): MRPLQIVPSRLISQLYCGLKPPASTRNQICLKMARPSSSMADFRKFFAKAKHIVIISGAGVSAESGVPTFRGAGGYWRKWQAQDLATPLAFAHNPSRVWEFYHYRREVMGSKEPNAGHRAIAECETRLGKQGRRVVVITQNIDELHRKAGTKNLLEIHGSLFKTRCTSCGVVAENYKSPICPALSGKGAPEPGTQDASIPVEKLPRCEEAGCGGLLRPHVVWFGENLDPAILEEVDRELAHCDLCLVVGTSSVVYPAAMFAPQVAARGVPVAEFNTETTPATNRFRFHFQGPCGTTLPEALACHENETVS
CDK5 p35 inh – inhibitors of human CDK5/p35 kinase; Recombinant CDK5/p35, ADP-Glo luminescence, 60 min; inhibition, % at 10 µM; hit rate 0.01% among 330,000;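 active means highest replicate inhibition of at least 50% and at least 75% of replicates reaching 50%; inconclusive means only one of the two criteria met; inactive means both criteria failed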
dFosB activator – activators of mouse delta FosB homodimer | P13346 | purified delta FosB, TAMRA-CDK5 oligo fluorescence polarization; percent of positive-control signal above neutral wells | activation, % at 25 µM | hit rate 0.99% among 340,000;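 active means mean activation above about 17%, with every replicate also reaching it, limit read from the data, passing the limit was not always enough; inconclusive means only one of the two conditions met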
PvdQ inh – P. aeruginosa PvdQ acylase inhibition. purified PvdQ acylase, fluorescence plate reader. inhibition, % at 10 µM. hit rate 0.063% among 340,000; in the data active means inhibition above about 30%, passing the limit was not always enough; inconclusive means no clear call, values can overlap the other calls
Each line names hits and unclear results; the compound was inactive in the other large screens.

CCOC(=O)Cc1nnc(NC(=O)CCc2ccccc2)s1	SIRT5 inh 16.8 (no result: PglD inh)
COC1=C/C(=C/c2c(N)n3nc(CC(=O)N4CCCC4)sc3nc2=O)C=CC1=O	SIRT5 inh 29.8
CCN(CC)CCN1C(=O)C(=O)/C(=C(/O)c2ccc(S(=O)(=O)N3CCOCC3)cc2)C1c1ccc(C)cc1 (configuration not stated)	FGF22 binding 44 (no result: PglD inh)
C=CCN1C(=O)C2(NC(=O)c3ccccc3N2)c2ccccc21 (configuration not stated)	FGF22 binding 43.0 (no result: PglD inh)
C[C@@H]1CN([C@H](C)CO)C(=O)Cc2cc(NC(=O)Nc3ccccc3)ccc2O[C@@H]1CN(C)C(=O)Nc1ccc(C(F)(F)F)cc1	none (no result: SIRT5 inh, CDK5 p35 inh, dFosB activator, PvdQ inh)
O=C(N[C@H]1CC[C@@H](CCNS(=O)(=O)c2ccc(F)cc2)O[C@@H]1CO)C1CCC1	SIRT5 inh 18 (no result: CDK5 p35 inh, dFosB activator, PvdQ inh)
COc1ccc(C(=O)CCc2ccccc2)c(O)c1	none (no result: PglD inh)
COc1cccc(/C=N/Nc2nc(Nc3ccccc3)nc(-n3nc(C)cc3C)n2)c1O	dFosB activator 41.5 (no result: PglD inh, FGF22 binding, SIRT5 inh)
O=C(CN1CCC(C(=O)c2cccc(F)c2)CC1)NCc1cccs1	FGF22 binding 43 (no result: PglD inh)
O=C(Cc1ccccc1[N+](=O)[O-])NCc1ccco1	FGF22 binding 43.6 (no result: PglD inh)
COc1ccc(S(=O)(=O)N(C)C[C@@H]2OCCCC[C@@H](C)Oc3ccc(NS(=O)(=O)c4ccc(C)cc4)cc3C(=O)N([C@@H](C)CO)C[C@H]2C)cc1	SIRT5 inh 17.1 (no result: CDK5 p35 inh, dFosB activator, PvdQ inh)
O=C(CC1CC1)N[C@H]1CC[C@H](CCNS(=O)(=O)c2ccc(F)cc2)O[C@@H]1CO	none (no result: CDK5 p35 inh, dFosB activator, PvdQ inh)
C[C@@H]1CN([C@H](C)CO)C(=O)c2cc(NC(=O)Nc3ccc4c(c3)OCO4)ccc2O[C@@H](C)CCCCO[C@H]1CN(C)Cc1ccncc1	none (no result: CDK5 p35 inh, dFosB activator, PvdQ inh)
CC(C)C#Cc1ccc2c(c1)O[C@@H](CN(C)C)[C@@H](C)CN([C@@H](C)CO)S2(=O)=O	none (no result: CDK5 p35 inh, dFosB activator, PvdQ inh)
Cc1cc(NC(=O)COn2nnc3ccc(S(C)(=O)=O)cc32)ccc1Br	none (no result: PglD inh)
CC(C)N(C[C@H]1[C@H](c2ccccc2)[C@H](CO)N1S(C)(=O)=O)C(=O)CN(C)C	none (no result: CDK5 p35 inh, dFosB activator, PvdQ inh)
O=C(CSc1nnc(-c2ccccc2)c(-c2ccccc2)n1)NCC1CCCO1 (configuration not stated)	FGF22 binding 43 (no result: SIRT5 inh)
Cc1ccc(C2=C/C(=C/c3cccnc3)C(=O)O2)c(C)c1	FGF22 binding 44 (no result: PglD inh)
Cc1cccc2c(N=O)c(O)n(CCc3ccccc3)c12	SIRT5 inh 16
COc1ccc(NC(=O)N(C)C[C@@H]2Oc3ccc(NC(=O)Nc4ccccc4)cc3C(=O)N([C@H](C)CO)C[C@@H]2C)cc1	none (no result: CDK5 p35 inh, dFosB activator, PvdQ inh)
Clc1ccc2nc(-c3ccc4c(c3)OCO4)cn2c1	PvdQ inh inconclusive
CCC(=O)Nc1ccc(C(=O)Nc2ccc(Br)cc2F)cc1	FGF22 binding 43
COc1ccc(C(Nc2ccccn2)c2c(NC(=O)c3ccco3)sc(C)c2C)cc1 (configuration not stated)	FGF22 binding 43.7 (no result: PglD inh)
Cc1noc(C)c1COC(=O)C(c1ccccc1)c1ccccc1	SIRT5 inh 15.7 (no result: PglD inh)
CC(C)NCC(O)COc1ccc(Br)cc1 (configuration not stated)	FGF22 binding 43.6 (no result: PglD inh)
Cn1cccc1-c1cc(C(=O)N/N=C/C=C/c2ccccc2)[nH]n1	FGF22 binding 1.7 (no result: PglD inh)
Cn1c(CCNC(=O)c2ccco2)nc2cc(NC(=O)c3ccco3)ccc21	none (no result: FGF22 binding, SIRT5 inh)
CCOC(=O)C1CCN(C(=O)c2ccc3c(=O)n4nc(Nc5ccccc5OC)sc4nc3c2)CC1	FGF22 binding 2.4 (no result: CDK5 p35 inh, dFosB activator, PvdQ inh)
CN1CCc2[nH]c3ccc(C(=O)NN)cc3c2C1	dFosB activator 20 (no result: FGF22 binding, SIRT5 inh)
Cc1ccc(S(=O)(=O)Nc2ccc3c(c2)C(=O)N([C@H](C)CO)C[C@H](C)[C@H](CN(C)C(=O)Nc2c(C)noc2C)OCCCC[C@H](C)O3)cc1	none (no result: CDK5 p35 inh, dFosB activator, PvdQ inh)
C[C@H](CO)N1C[C@H](C)[C@@H](CN(C)C(=O)Nc2cccc3ccccc23)Oc2c(NS(=O)(=O)c3ccc(Cl)cc3)cccc2C1=O	none (no result: CDK5 p35 inh, dFosB activator, PvdQ inh)
C[C@@H]1CN([C@@H](C)CO)C(=O)c2cccc(NC(=O)Nc3ccccc3)c2O[C@H]1CN(C)CC1CC1	none (no result: CDK5 p35 inh, dFosB activator, PvdQ inh)
COc1ccccc1-c1cnc2c(c1)C(=O)N([C@@H](C)CO)C[C@@H](C)[C@H](CN(C)Cc1cncnc1)O2	none (no result: CDK5 p35 inh, dFosB activator, PvdQ inh)
CN1CCN(c2ccc(S(=O)(=O)N3CCCCC3)cc2NC(=O)/C=C/c2ccc(Cl)c([N+](=O)[O-])c2)CC1	dFosB activator 52
COc1ccccc1N1CCN(C(=O)CN2C(=O)c3cccc4cccc(c34)C2=O)CC1	none
COCC(=O)N[C@H]1C=C[C@H](CC(=O)NCc2ccccc2OC)O[C@@H]1CO	none (no result: CDK5 p35 inh, dFosB activator, PvdQ inh)
CC1N=C(SCC(=O)c2ccc(F)cc2)N2C(C)N=C(SCC(=O)c3ccc(F)cc3)N12 (configuration not stated)	FGF22 binding 43 (no result: SIRT5 inh, CDK5 p35 inh, dFosB activator, PvdQ inh)
C[C@@H]1CCCCO[C@H](CN(C)Cc2ccc3c(c2)OCO3)[C@H](C)CN([C@H](C)CO)C(=O)c2cc(NC(=O)Cc3ccccc3)ccc2O1	none (no result: SIRT5 inh, CDK5 p35 inh, dFosB activator, PvdQ inh)
C[C@H](CO)N1C[C@H](C)[C@@H](CN(C)C(=O)Nc2cccc3ccccc23)OCCCC[C@H](C)Oc2ccc(NC(=O)Nc3ccc(C(F)(F)F)cc3)cc2C1=O	none (no result: CDK5 p35 inh, dFosB activator, PvdQ inh)
Oc1ccccc1Nc1nc(NCC2CCCO2)c2ccccc2n1 (configuration not stated)	dFosB activator 24.7 (no result: PglD inh, FGF22 binding, SIRT5 inh)
O=C(NC(=S)Nc1ccccc1Cl)c1csnn1	none
COc1ccc(N(CC(=O)NCc2ccco2)S(=O)(=O)c2ccccc2)cc1	FGF22 binding 43 (no result: PglD inh)
O=C(C[C@@H]1C[C@@H]2c3cc(NC(=O)C4CCC4)ccc3O[C@@H]2[C@@H](CO)O1)NCC(F)(F)F	none (no result: FGF22 binding, CDK5 p35 inh, dFosB activator, PvdQ inh)
CCCn1nc(C(=O)Nc2nc3ccccc3[nH]2)c2ccccc2c1=O	FGF22 binding 43.1
O=[N+]([O-])c1ccc(/C=N/Nc2ccnc3cc(Cl)ccc23)o1	none
COc1ccc2c3c(n(C)c2c1)[C@H](CO)N(C(=O)Nc1ccc(F)cc1)CC31CN(Cc2cccnc2)C1	none (no result: PglD inh, CDK5 p35 inh, dFosB activator, PvdQ inh)
CN1CCN(C(=O)c2cc(Oc3c(F)c(F)c(F)c(F)c3F)cc(C(=O)N3CCN(C)CC3)c2)CC1	FGF22 binding 43.8 (no result: PglD inh)
CC1=NN(c2ccc(C(=O)O)cc2)C(=O)/C1=C\c1ccc(OC(=O)c2cccs2)cc1	FGF22 binding 43.1 (no result: PglD inh)
OC(CNCC(c1ccc(Cl)cc1Cl)c1c[nH]c2ccccc12)c1ccccc1 (configuration not stated)	dFosB activator 83
COc1ccc(S(=O)(=O)N(C)C[C@H]2OCCCC[C@@H](C)Oc3ccc(NC(=O)CCCN(C)C)cc3C(=O)N([C@@H](C)CO)C[C@@H]2C)cc1	none (no result: CDK5 p35 inh, dFosB activator, PvdQ inh)
COC(=O)c1ccc(/C=N/NC(=O)C(=O)NCc2ccccc2)cc1	FGF22 binding 43.0 (no result: PglD inh)
C[C@@H]1CN([C@H](C)CO)C(=O)c2cc(C#Cc3cccnc3)cnc2O[C@H]1CN(C)S(=O)(=O)c1ccccc1F	none (no result: CDK5 p35 inh, dFosB activator, PvdQ inh)
C[C@@H]1CN([C@@H](C)CO)C(=O)c2cc(NC(=O)Nc3ccc(C(F)(F)F)cc3)ccc2O[C@@H]1CN(C)C(=O)Nc1ccc2c(c1)OCO2	SIRT5 inh 15 (no result: CDK5 p35 inh, dFosB activator, PvdQ inh)
Cc1noc(C)c1S(=O)(=O)Nc1ccc2c(c1)C(=O)N([C@H](C)CO)C[C@H](C)[C@H](CN(C)S(C)(=O)=O)OCCCC[C@@H](C)O2	none (no result: CDK5 p35 inh, dFosB activator, PvdQ inh)
C/C=C/c1ccc2c(c1)O[C@H](CN(C)C(=O)c1ccncc1)[C@H](C)CN([C@@H](C)CO)S2(=O)=O	none (no result: CDK5 p35 inh, dFosB activator, PvdQ inh)
CCc1ccc(OCC(=O)NN2Cc3ccccc3C2=N)cc1	FGF22 binding 43, SIRT5 inh 24 (no result: PglD inh)

Screening results (PubChem)
